Key:
Assay in all cases: log2 ratio of Biotin-Ahx-Ub-VS probe labelling (fragment/DMSO); higher = less target engagement (more negative = stronger competition), active = hit call of the paper (q ≤ 0.05, log2 ratio ≤ -1)
Details in all cases: compound concentration: 200 uM; treatment time: 3 h
USP42 = biological target: T1, USP42 (UniProt Q9H9J4)
T1 sequence (whole entry): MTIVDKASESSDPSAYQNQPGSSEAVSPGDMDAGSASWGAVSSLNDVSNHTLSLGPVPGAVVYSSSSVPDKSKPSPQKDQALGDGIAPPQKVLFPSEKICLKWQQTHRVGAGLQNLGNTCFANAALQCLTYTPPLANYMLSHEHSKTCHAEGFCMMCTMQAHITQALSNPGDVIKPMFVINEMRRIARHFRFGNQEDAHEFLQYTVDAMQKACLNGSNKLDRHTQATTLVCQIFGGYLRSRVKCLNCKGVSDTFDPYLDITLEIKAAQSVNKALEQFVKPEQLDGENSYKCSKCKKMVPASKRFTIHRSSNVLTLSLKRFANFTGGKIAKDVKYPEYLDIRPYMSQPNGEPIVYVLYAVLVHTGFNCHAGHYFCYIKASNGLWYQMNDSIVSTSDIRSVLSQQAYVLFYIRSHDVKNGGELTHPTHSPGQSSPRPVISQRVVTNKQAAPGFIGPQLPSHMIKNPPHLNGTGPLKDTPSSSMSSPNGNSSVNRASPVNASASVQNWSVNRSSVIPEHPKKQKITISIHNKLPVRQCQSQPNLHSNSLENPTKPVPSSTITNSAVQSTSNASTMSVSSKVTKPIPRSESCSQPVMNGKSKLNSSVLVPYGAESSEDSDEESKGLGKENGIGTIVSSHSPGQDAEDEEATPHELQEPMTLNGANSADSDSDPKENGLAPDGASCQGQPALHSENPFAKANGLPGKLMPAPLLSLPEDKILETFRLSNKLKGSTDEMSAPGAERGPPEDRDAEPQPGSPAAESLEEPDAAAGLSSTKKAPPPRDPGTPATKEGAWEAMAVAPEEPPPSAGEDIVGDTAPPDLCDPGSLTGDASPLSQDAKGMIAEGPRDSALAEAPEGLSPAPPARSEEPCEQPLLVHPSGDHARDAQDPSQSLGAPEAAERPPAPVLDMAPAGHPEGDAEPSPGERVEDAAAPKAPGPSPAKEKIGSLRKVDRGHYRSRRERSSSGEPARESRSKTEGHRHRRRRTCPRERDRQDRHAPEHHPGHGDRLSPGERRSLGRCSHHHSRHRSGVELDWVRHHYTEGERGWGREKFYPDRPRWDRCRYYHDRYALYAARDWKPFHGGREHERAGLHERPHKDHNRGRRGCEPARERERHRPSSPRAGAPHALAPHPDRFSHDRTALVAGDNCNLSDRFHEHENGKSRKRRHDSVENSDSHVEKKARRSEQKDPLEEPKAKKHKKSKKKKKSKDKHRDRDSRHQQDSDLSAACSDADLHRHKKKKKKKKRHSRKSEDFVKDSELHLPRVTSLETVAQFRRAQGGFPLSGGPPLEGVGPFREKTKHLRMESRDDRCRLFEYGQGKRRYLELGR
Outline: (§1)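 HEK293T lysate (495 µg per sample, in Tris/CHAPS/IGEPAL buffer with protease inhibitors) was exposed in triplicate for 3 h to fragment at 200 µM or to vehicle, then to Biotin-Ahx-Ub-VS at 0.5 µM final for 1 h. Labelled DUBs were enriched on NeutrAvidin, digested with LysC and trypsin, and analysed by diaPASEF LC-MS/MS. Spectronaut label-free quantities were normalised to the global median, and values are average log2 ratios of fragment over vehicle from an unpaired t-test. Only proteins with ≥2 unique peptides were used.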

USP46 = USP46 (UniProt P62068)
Outline: as §1

USP47 = biological target: T2, USP47 (UniProt Q96K76)
T2 sequence (whole entry): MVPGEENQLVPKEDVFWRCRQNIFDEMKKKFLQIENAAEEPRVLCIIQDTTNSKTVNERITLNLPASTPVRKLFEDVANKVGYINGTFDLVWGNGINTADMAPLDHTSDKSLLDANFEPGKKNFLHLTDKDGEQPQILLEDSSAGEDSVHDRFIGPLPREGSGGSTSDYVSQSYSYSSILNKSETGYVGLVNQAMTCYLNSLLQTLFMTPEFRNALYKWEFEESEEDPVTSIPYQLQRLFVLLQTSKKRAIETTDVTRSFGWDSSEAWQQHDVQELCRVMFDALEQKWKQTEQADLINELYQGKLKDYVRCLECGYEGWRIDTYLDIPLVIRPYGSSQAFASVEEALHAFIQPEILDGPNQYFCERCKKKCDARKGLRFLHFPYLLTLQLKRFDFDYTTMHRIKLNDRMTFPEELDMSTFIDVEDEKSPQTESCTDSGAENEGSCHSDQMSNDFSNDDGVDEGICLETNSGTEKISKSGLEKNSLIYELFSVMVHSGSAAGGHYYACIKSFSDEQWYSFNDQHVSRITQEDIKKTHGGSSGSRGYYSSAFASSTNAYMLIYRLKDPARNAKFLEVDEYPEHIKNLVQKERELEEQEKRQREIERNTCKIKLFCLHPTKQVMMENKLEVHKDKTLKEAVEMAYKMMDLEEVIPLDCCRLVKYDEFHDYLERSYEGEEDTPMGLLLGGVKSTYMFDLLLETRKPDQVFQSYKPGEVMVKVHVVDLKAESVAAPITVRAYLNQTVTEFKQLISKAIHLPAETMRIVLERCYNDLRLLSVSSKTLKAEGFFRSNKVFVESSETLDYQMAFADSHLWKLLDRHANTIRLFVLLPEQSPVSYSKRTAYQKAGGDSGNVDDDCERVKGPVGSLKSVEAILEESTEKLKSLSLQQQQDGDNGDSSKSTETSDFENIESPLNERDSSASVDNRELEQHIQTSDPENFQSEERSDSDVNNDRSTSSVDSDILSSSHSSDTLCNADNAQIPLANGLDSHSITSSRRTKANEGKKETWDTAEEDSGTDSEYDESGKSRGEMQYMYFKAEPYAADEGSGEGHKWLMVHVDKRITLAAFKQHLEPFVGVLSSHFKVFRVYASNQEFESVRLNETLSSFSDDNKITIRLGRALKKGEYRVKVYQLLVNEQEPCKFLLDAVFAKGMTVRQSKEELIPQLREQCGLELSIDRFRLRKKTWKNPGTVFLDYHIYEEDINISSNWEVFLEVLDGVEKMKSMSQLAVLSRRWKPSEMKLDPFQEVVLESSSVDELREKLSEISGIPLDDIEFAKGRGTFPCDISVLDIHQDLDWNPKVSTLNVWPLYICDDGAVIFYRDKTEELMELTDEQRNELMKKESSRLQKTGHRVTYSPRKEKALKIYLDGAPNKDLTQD
Outline: as §1

USP48 = biological target: T3, USP48 (UniProt Q86UV5)
T3 sequence (whole entry): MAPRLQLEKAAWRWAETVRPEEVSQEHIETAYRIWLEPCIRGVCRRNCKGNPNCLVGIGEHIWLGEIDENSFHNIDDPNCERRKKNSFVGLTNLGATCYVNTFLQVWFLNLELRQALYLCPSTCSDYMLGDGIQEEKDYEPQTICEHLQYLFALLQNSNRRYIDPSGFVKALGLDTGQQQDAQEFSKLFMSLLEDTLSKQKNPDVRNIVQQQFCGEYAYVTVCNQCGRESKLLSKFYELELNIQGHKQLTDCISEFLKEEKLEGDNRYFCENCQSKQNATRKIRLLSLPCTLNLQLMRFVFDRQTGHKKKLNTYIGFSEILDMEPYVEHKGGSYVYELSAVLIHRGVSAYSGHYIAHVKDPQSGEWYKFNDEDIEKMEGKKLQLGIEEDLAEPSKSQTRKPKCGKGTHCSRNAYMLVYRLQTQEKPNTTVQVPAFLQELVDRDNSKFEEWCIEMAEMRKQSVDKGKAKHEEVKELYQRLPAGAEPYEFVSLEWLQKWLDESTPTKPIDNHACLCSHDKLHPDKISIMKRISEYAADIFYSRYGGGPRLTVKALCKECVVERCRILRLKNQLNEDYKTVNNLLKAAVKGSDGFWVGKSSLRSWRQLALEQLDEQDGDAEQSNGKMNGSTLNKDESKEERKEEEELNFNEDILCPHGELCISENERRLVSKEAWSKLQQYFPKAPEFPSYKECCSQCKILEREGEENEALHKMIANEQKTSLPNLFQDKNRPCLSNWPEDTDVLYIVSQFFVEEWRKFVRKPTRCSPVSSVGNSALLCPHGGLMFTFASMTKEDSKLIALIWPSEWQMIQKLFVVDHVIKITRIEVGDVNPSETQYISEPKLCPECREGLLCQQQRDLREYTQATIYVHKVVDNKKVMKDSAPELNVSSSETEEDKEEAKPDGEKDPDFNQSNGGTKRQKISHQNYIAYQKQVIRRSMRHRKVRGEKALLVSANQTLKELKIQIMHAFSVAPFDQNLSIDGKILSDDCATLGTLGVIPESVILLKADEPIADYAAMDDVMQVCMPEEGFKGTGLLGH
Outline: as §1

USP5 = biological target: T4, USP5 (UniProt P45974)
T4 sequence (whole entry): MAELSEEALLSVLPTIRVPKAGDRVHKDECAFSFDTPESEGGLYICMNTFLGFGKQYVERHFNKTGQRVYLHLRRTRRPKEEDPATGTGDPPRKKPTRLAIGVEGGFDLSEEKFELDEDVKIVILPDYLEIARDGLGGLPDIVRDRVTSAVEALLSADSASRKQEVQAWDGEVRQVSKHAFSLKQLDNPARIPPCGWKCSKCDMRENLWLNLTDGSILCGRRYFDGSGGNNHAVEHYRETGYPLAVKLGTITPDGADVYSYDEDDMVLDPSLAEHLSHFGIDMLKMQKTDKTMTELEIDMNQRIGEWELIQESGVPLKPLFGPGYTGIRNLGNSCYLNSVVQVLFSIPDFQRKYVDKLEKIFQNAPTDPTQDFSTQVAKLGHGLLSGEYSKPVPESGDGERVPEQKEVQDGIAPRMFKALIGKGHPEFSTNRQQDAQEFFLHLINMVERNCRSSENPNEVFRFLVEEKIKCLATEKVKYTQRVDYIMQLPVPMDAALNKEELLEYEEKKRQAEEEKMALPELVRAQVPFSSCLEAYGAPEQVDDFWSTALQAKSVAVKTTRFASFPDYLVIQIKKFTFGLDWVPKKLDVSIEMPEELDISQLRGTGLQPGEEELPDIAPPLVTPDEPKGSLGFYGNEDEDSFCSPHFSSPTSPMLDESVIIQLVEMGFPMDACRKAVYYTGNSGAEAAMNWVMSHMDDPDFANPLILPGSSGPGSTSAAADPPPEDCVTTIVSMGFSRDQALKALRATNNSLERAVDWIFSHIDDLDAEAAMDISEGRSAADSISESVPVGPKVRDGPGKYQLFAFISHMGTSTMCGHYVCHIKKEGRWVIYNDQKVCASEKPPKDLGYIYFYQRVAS
Outline: as §1

USP54 = USP54 (UniProt Q70EL1)
Outline: as §1

USP7 = USP7 (UniProt Q93009)
Outline: as §1

USP8 = biological target: T5, USP8 (UniProt P40818)
T5 sequence (whole entry): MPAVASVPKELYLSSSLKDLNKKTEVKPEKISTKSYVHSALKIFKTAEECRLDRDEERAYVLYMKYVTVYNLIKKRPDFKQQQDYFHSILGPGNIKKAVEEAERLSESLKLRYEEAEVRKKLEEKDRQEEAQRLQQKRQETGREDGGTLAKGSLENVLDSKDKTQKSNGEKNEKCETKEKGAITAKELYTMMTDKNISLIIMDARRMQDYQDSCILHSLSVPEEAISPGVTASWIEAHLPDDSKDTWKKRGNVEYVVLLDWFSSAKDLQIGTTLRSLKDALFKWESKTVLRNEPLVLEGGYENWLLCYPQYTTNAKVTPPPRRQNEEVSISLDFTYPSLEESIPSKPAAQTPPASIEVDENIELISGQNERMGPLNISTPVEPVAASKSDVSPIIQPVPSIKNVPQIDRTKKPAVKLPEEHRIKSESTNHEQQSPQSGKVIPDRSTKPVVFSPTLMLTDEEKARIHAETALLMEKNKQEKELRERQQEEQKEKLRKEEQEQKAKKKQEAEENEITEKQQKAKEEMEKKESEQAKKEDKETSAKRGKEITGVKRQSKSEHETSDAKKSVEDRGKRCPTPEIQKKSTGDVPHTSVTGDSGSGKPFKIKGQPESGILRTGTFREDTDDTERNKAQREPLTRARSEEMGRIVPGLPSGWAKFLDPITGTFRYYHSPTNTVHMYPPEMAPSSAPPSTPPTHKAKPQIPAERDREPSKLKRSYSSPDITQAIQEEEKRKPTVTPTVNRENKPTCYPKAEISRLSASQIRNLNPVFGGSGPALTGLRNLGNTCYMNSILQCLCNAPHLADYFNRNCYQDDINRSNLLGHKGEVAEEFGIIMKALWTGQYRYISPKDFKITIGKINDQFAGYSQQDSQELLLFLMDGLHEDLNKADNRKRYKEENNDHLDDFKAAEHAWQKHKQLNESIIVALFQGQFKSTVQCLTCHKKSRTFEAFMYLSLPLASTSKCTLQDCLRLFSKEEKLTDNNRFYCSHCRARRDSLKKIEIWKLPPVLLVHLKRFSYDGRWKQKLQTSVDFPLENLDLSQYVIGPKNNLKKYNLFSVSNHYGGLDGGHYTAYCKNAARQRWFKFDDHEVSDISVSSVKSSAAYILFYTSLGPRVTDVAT
Outline: as §1

Measured: log2 ratio of Biotin-Ahx-Ub-VS probe labelling

Chain of USP46 (P62068 whole entry): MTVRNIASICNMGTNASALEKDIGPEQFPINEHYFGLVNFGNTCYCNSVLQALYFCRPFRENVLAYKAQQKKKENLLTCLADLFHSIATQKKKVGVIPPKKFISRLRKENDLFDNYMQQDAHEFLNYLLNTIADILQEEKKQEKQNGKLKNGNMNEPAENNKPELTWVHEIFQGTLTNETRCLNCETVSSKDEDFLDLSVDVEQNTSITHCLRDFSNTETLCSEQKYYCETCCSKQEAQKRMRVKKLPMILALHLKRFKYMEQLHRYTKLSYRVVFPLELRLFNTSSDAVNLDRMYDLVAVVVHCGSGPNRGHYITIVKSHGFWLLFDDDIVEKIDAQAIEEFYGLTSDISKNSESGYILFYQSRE
Chain of USP7 (Q93009 whole entry, looked up): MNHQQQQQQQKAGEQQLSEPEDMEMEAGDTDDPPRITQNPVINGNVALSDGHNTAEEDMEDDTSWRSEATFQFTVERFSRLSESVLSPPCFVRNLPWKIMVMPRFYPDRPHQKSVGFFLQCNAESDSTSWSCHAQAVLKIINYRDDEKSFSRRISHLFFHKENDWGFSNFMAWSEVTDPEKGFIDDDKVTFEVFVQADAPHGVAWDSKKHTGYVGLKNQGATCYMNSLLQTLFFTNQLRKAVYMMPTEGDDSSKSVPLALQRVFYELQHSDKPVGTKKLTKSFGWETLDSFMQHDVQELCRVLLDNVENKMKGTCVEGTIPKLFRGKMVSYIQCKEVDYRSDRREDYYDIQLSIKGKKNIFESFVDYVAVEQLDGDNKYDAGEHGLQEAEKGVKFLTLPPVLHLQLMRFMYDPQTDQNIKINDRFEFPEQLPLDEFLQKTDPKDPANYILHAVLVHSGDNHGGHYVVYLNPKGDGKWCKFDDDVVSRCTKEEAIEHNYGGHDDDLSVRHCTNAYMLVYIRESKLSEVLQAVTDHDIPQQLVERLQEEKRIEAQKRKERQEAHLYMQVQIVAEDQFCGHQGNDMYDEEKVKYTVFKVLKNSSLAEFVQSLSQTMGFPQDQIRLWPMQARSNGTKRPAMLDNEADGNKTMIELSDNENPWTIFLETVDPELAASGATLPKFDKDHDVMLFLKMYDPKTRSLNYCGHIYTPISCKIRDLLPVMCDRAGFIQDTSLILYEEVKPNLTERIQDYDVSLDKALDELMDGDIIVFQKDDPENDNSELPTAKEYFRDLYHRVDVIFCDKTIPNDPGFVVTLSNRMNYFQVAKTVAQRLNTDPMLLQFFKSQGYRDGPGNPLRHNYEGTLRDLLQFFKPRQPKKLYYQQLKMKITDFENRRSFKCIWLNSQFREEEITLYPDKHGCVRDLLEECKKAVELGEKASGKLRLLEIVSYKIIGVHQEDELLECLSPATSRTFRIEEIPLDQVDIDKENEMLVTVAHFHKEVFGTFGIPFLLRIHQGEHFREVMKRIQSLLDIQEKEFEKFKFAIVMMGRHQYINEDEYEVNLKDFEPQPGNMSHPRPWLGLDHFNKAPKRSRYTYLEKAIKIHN
Chain of USP54 (Q70EL1 whole entry): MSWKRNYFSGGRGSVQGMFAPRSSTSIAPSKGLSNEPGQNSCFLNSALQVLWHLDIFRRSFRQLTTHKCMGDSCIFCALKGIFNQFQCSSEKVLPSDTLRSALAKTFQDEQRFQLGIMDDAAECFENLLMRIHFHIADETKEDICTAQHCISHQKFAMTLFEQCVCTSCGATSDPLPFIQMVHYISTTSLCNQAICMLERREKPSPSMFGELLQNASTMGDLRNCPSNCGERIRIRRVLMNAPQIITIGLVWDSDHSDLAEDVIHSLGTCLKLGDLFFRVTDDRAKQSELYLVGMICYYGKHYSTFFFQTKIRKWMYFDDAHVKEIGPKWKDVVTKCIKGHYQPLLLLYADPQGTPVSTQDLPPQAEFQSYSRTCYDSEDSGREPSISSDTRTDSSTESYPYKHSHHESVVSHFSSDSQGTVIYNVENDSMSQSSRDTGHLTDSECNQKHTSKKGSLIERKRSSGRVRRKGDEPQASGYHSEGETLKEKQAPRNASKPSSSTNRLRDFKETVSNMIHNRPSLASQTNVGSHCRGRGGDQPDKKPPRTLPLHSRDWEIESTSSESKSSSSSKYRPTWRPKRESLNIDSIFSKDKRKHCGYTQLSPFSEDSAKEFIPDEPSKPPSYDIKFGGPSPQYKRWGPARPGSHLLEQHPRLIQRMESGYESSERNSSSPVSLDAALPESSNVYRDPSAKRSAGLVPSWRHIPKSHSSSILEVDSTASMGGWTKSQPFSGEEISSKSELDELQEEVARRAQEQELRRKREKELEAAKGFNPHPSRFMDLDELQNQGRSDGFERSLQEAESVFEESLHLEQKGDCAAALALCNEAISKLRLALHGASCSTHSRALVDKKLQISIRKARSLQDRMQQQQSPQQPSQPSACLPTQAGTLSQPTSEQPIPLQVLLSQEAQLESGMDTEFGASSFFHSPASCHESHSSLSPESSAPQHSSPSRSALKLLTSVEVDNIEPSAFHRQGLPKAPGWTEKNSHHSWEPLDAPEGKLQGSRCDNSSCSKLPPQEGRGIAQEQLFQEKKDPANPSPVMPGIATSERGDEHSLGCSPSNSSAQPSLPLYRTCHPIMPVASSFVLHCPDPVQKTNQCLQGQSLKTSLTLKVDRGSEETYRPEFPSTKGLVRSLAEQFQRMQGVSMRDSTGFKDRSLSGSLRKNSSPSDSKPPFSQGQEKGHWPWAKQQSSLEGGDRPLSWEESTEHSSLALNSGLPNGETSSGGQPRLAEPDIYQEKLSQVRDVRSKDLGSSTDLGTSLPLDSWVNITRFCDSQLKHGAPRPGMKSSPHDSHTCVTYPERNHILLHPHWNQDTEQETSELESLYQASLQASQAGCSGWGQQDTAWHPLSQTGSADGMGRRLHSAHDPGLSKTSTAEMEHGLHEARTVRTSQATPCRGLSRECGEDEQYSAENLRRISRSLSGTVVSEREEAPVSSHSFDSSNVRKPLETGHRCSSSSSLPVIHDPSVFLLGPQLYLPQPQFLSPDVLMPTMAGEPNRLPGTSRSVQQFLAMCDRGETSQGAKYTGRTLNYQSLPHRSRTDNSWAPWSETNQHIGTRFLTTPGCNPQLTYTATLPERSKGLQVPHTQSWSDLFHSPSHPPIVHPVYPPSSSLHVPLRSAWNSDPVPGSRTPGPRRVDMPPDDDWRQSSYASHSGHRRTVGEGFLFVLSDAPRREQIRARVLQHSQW

COCC[C@@H](NC(=O)CCl)c1ccccc1
inactive: USP42 0.331 | USP46 0.164 | USP47 -0.122 | USP48 -0.261 | USP5 0.0242 | USP54 0.235 | USP7 -0.0296 | USP8 -0.0978

From the supplement of paper PMC11732987, “Enantioselective OTUD7B fragment discovery through chemoproteomics screening and high-throughput optimisation” (Communications Chemistry, 2025)
